Screens as filed in PubChem.
Dicer processing: inhibitors of human Dicer processing of pre-microRNA; cat-ELCCA pre-miR-21 Dicer processing, chemiluminescence; hits give high values; z-score at 25 µM; actives 6% (n = 47,000); AID 1347074; in the data active = z-score above about 3, passing the limit was not always enough;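 note: plate controls were vehicle for no effect and no enzyme for full effect; higher signal means more uncleaved substrate so more Dicer inhibition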
Numbers without * were called inactive. The sample as a whole holds a higher share of hits than the screen did.

SMILES	Dicer processing
COc1ccc2oc(-c3ccc(C)c(N)c3)nc2c1	2.1
Nc1c(-c2ccccc2)nnn1-c1ccc(Br)cc1	0.31
CCN(CC)c1ccc2c(c1)OC(N)=C(C#N)C2c1ccc(Cl)cc1 (configuration not stated)	-0.3
COc1ccc(O)c(C2=NN3C(C2)c2cccc(OC)c2OC3c2ccc(F)cc2)c1 (configuration not stated)	1.4
O=C(NCc1cccnc1)c1nn2c(c1Br)NC(c1cccs1)CC2C(F)(F)F (configuration not stated)	-0.28
Cc1ccc(S(=O)(=O)NCc2cccnc2)c(C)c1	1.2
CC(C)(C)c1ccc(-c2nnc(SCC(=O)c3ccccc3)o2)cc1	-0.59
O=C(c1ccc([N+](=O)[O-])cc1)c1ccc2c(c1)CCC2	3.6*
COc1cc2c(c3c1C(=O)CC(c1ccccc1)O3)C=CC(C)(C)O2 (configuration not stated)	-1.6
CN1CCN(CCCN2c3ccccc3Sc3ccc(S(=O)(=O)N(C)C)cc32)CC1	6*
CCOC(=O)/C(N=Nc1ccc(C)cc1C)=C(\C)O	2.3
COc1ccc(-c2cc(-c3cccs3)[nH]c(=S)c2C#N)cc1	1.1
CCOc1ccc(-c2cc(OC(=O)c3ccccc3F)c3c(C)oc(C)c3c(=O)c2)cc1	0.02
CC[n+]1c(/C=C/c2ccc(N(C)C)cc2)sc2ccccc21	0.65
O=c1cc(Nc2ccc(Cl)cc2)nc(COc2ccccc2)[nH]1	-2.1
O=C(O)CN1C(=O)c2cccc3cc([N+](=O)[O-])cc(c23)C1=O	2.9
Cc1cc(C)c(N=C2SCC(=O)N2Cc2ccco2)c(C)c1	4.8*
COc1ccc(NC(=O)c2cnn3c2NC(c2cccs2)CC3C(F)(F)F)cc1OC (configuration not stated)	1.4
CNC(=S)NNC(=O)c1ccccc1Cl	-0.28
C=CCc1c(CCC)nc(SCC2CC2)[nH]c1=O	-0.91
NCc1ccc(S(N)(=O)=O)cc1	-0.5
CC1(c2cc(O)ccc2O)NCC(c2ccc([N+](=O)[O-])cc2)O1 (configuration not stated)	-1.7
N#CC1=C2N=C(N)c3ccccc3N2C2=C(C(=O)CC(c3ccccc3)C2)C1c1cccnc1 (configuration not stated)	1.5
COC(=O)C1=C(C)N(c2ccc(F)cc2)CC1=O	3.2*
Cn1c(=O)c2c(nc(NC3CCCCC3)n2CC(O)COc2ccccc2)n(C)c1=O (configuration not stated)	-2.4
SMILES	Dicer processing
CC(=O)Oc1ccc(N2C(=O)c3cccnc3C2=O)cc1	3.1*
Cc1nnsc1-c1n[nH]c(C)c1C(=O)N/N=C/c1c(Cl)cccc1Cl	-1.2
Cc1cc(Sc2ccc(C(F)(F)F)cc2[N+](=O)[O-])c(Cl)cc1Cl	-0.53
COc1ccc(Br)cc1C1Nc2c(C)cccc2-c2cc(C)nn21 (configuration not stated)	2.9
CN(C)CCCNc1ccc([N+](=O)[O-])c(NCCCN(C)C)c1C#N	0.67
CC1=C(C#N)C(c2ccccc2OCc2ccccc2)C2=C(CCCC2=O)N1 (configuration not stated)	-0.54
O=C(c1ccncc1)N(c1ccc2oc(=O)sc2c1)S(=O)(=O)c1cccc2cccnc12	3.7*
Cc1ccc(N2C(=O)c3ccccc3C2C(=O)c2cc(C)ccc2O)cc1 (configuration not stated)	11*
COc1ccc(CCNc2nc(-c3ccc(OC)c(OC)c3)cs2)cc1OC	-0.2
CCN(C(=Nc1ccc(Cl)cc1)SC)c1ccccc1	3.4*
OC(CSc1nncn1-c1ccccc1)C(F)(F)F (configuration not stated)	1.7
Cc1cc(N)n2ncc(-c3ccccc3)c2n1	0.44
O=C1c2ccccc2C(=O)N1CN1CCN(C(c2ccccc2)c2ccccc2)CC1	0.49
COC(=O)c1sc(S(C)(=O)=O)c(C#N)c1-c1cccs1	-3.2
CS(=O)(=O)c1sc(C#N)c2c1C(=O)CC(c1ccccc1)C2 (configuration not stated)	5.7*
CC(C)(C)c1cc2nc(C(F)(F)F)cc(SCCOC(=O)c3ccccc3)n2n1	0.94
CC12CCC(O)CC1=CCC1C2CCC2(C)/C(=N/NC(N)=O)CCC12 (configuration not stated)	-0.04
O=C(Nc1nc2ccccc2n1CCN1CCOCC1)C1CCCCC1	3
Cc1onc(-c2c(Cl)cccc2Cl)c1C(=O)ONC(=O)C(C)(C)C	0.7
O=C(Nc1ccc(Sc2ccccc2)nc1Sc1ccccc1)c1cccs1	-0.73
O=C(O)c1cc2cccc([N+](=O)[O-])c2[nH]1	132*
O=C1C2ON(c3ccccc3)C(c3cc(Br)ccc3O)C2C(=O)N1c1ccccc1 (configuration not stated)	4.7*
CCOc1ccc2c(c1)C(=C1SC(C(=O)OC)=C(C(=O)OC)S1)C(=S)C(C)(C)N2	1.2
CC(C)(C)C(=O)Oc1ccc2c(=O)c(Oc3ccccc3Br)coc2c1	-0.06
Cc1nc([N+](=O)[O-])cn1CC(O)c1ccc(F)cc1 (configuration not stated)	1.8
SMILES	Dicer processing
Cc1ccc2nc(C3CCCCC3)cc(C(=O)O)c2c1	8.6
CC(=O)N/C(=C\c1cnc(-c2ccccc2)[nH]1)C(=O)O	-0.75
O=C(NC1CCCC1)c1nn2c(c1Cl)NC(c1ccccc1)CC2C(F)(F)F (configuration not stated)	-0.2
CCCCCCCCSc1ncn[nH]1	-1.6
CCc1ccc(C2c3c(oc4ccccc4c3=O)C(=O)N2c2ccccn2)cc1 (configuration not stated)	2
O=C(C1Cc2ccccc2C1)N1CCOCC1	7.3*
C=CCN1C(=O)C(O)(CC(=O)c2ccccc2)c2cc(Br)ccc21 (configuration not stated)	0.11
Cc1nc(C(=O)N/N=C/c2[nH]ncc2Cl)cs1	-0.33
Cc1ccc2nc(C(F)(F)F)cc(N3CCN(/C=C(/C#N)S(=O)(=O)c4ccccc4)CC3)c2c1	-1.6
N/C(=N\OC(=O)c1cccc(C(F)(F)F)c1)c1cc2nccc(-c3cccc(C(F)(F)F)c3)n2n1	-0.46
CCNC(=O)C(=O)NCc1ccco1	0.17
COCCCN1C(=O)C(=O)/C(=C(\O)c2ccccc2)C12C(=O)N(C)c1ccccc12 (configuration not stated)	3.9*
CCCn1c(=O)c(-c2noc(-c3ccc(Cl)cc3)n2)nn(-c2ccccc2)c1=O	-1.6
CCNCC(=O)Nc1c(C)cccc1C	1.8
Clc1ccccc1-c1nnc2sc(COc3ccccc3)nn12	1.6
O=C(O)CSCC(=O)NC1Cc2ccccc2C1	2.2
O=C1CCCC(=O)C1C(=O)c1ccc(C(F)(F)F)cc1[N+](=O)[O-]	0.41
CCOC(=O)c1c(/C=C/c2ccccc2)nn(-c2ccccc2)c1C	-0.1
CCOC(=S)SCc1cc(Br)cc(Br)c1	-1.2
O=c1[nH]cnc2ccc(Br)cc12	0
O=C(O)c1ccc(Nc2ncnc3ccc(Br)cc23)cc1	4.9*
CC(C)COC(=O)NC(C)(C)COC(=O)Nc1ccc(Cl)cc1	-1.4
CCOC(=O)N1CCN(c2cc(C(F)(F)F)cc(C(F)(F)F)n2)CC1	2.2
Cc1nn(C)c(C)c1Nc1n[nH]c(N)n1	0.4
